A number with no mark means an inactive call. Results filed as inconclusive are left out. Activity calls are given as the source filed them. Unless noted, the call rests on the fitted dose curve; in most records, active means well fitted curve in the direction sought with a large enough effect in the repeat runs; inconclusive means weak or mixed curves; inactive means no such curve, though single readings can be large; an effect the other way counts as inactive or inconclusive.

Data on 19 molecules can be found in PubChem BioAssay (Tox21).

A short description of experiment [1]: qHTS assay to identify small molecule antagonists of the estrogen receptor alpha (ER-alpha) signaling pathway using the BG1 cell line in the presence of 0.1 nM 17-beta-estradiol - cell viability counter screen (AID 1259241). Further: nearly all actives have a fitted effect of over 40% in size. An outline of the steps: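 VM7Luc4E2 cells (endogenous full-length ER-alpha, 4xERE-luciferase), cultured 5 days in charcoal-stripped serum, exposed to compounds with 0.1 nM 17beta-estradiol (final) for 22 hr at 37C. Viability read in same wells as live-cell protease fluorescence after 30 min.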
(In qHTS, concentration-response curves come from the screen itself.)

The nature of experiment [2]: qHTS assay to identify small molecule antagonists of the androgen receptor (AR) signaling pathway using the MDA cell line in the presence of 0.5 nM R1881 - cell viability counter screen (AID 1259242). Further: nearly all actives have a fitted effect of over 45% in size. An outline of the steps:
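Human breast carcinoma MDA-kb2 cells, cultured without CO2, receive compounds alongside 0.5 nM (final) R1881 agonist. After 16 hr at 37C, viability is taken as live-cell protease signal.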

The target of experiment [3] is Estrogen receptor (Homo sapiens) (UniProt P03372). The experiment is described as follows: qHTS assay to identify small molecule antagonists of the estrogen receptor alpha (ER-alpha) signaling pathway using the BG1 cell line in the presence of 0.1 nM 17-beta-estradiol (AID 1259244). Further: nearly all actives have a fitted effect of over 50% in size. Further: potency means the concentration at half of the fitted maximal effect. In short, it runs like this:
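Seeding of stripped-serum-adapted VM7Luc4E2 cells, 24 h attachment, compound transfer, then 0.1 nM final 17beta-estradiol; after 22 h incubation, ONE-Glo reagent and luminescence reading.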

Experiment [4] can be described thus: qHTS assay to identify small molecule phospholipidosis (PLD) inducers (AID 1259344; active means well fitted curve in the direction sought with a large enough effect; an effect the other way counts as inactive or inconclusive). An outline of the steps:
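After 4 h attachment on collagen I, HepG2 cells were dosed with compound alongside LipidTOX Red, kept 24 h at 37 C, fixed, and imaged for lamellar phospholipid pits.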

Experiment [5] is described as follows: qHTS assay to identify small molecule HDAC inhibitors (AID 1259364).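 Further: wild-type HCT-116 cells with endogenous class I/II HDAC activity; top concentration of the series differs between compounds; nearly all actives have a fitted effect of over 45% in size.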 In short, it runs like this: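 After a 2 hr compound incubation (37C, 5% CO2), HCT-116 cells seeded at 1,500/well the day before received HDAC-Glo reagent; signal read as luminescence after 30 min at room temperature.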
The nature of experiment [6]: qHTS assay to identify small molecule HDAC inhibitors - cell viability counter screen (AID 1259365). Further: series mostly up to about 92 µM; nearly all actives have a fitted effect of over 50% in size. An outline of the steps:
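Wild-type HCT-116 cells, 1,500/well, cultured overnight, then compound-treated 2 h at 37 C. Viability measured as ATP luminescence with CellTiter-Glo after 30 min at room temperature.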

Experiment [7] can be described thus: qHTS assay to identify small molecule agonists of the sonic hedgehog signaling (Shh) pathway (AID 1259368; calls by dose curve;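 further: NIH/3T3-derived 3T3Gli1-Luc cells carrying a stable Gli1-driven firefly luciferase reporter; series mostly up to about 92 µM; nearly all actives have a fitted effect of over 15% in size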). In short, it runs like this:
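Stable NIH/3T3 Gli1-Luc reporter clone; 24 hr cpd exposure after a 4 hr settling period; luminescence endpoint.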

A short description of experiment [8]: qHTS assay to identify small molecule agonists of the sonic hedgehog signaling (Shh) pathway - cell viability counter screen (AID 1259366). Further: nearly all actives have a fitted effect of over 50% in size. An outline of the steps: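 NIH/3T3-derived Gli1-Luc reporter cells, 2,000 per well, received compound after 4 h and were treated about 23 h at 37C. Viability measured in the same wells by CellTiter-Fluor fluorescence after 1 h.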

Experiment [9] can be described thus: qHTS assay to identify small molecule antagonists of the sonic hedgehog signaling (Shh) pathway - cell viability counter screen (AID 1259367). Further: nearly all actives have a fitted effect of over 55% in size. An outline of the steps: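 Conditioned medium drove Shh signaling in 3T3 Gli1-Luc cells exposed to compounds at 37C and 5% CO2. Viability was determined from CellTiter-Fluor fluorescence, with reagent incubated 1 hr after 23 hr of treatment.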
On the % scale 0 is the no-effect control and ±100 the full control effect.

Chain of Estrogen receptor (Homo sapiens) (P03372 whole entry, looked up): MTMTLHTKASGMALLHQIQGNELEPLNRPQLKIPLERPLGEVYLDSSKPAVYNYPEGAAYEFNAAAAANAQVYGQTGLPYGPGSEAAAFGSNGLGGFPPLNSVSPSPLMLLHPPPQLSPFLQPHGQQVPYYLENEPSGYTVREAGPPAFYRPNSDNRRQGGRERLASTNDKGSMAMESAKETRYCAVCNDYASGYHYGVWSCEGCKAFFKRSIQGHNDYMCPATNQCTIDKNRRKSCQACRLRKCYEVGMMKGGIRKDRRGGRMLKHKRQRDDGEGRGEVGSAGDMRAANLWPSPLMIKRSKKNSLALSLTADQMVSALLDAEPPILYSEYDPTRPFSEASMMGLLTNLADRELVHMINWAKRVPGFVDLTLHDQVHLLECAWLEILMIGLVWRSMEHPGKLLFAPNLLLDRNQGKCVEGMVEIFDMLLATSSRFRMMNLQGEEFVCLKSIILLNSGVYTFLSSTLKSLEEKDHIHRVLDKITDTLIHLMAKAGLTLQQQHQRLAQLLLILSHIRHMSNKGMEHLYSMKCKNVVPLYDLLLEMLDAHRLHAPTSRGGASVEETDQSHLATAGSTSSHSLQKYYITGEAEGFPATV

Regarding `O=C(O)c1ccccc1Nc1cc(Cl)ccc1C(=O)O`, the activity change, negative = cytotoxicity was -25.8% [at 19 µM] in experiment [1] and -5.17% [at 19 µM] in experiment [6]. Moreover, in experiment [2], the viability change, negative = cytotoxic was -0.133% [at 19 µM]. Also, the activity change, negative = inhibition in [3] was -11% [at 19 µM]; in experiment [5], -1.95% [at 19 µM]. In [4], the PLD induction is -4.32% [at 7.66 µM]. For the same molecule, in [7], the activity change is -0.0136% [at 18.9 µM, active compounds read high].

On to `O=C(O)c1cccc(Cl)c1Cl`, for which the Potency result in experiment [1], in [3], in experiment [5], in experiment [8], in experiment [9] and in [7] was “inactive” in each case. Further, the outcome in experiment [2] and in [6] was inactive.

Turning to `Cc1c[nH]c(=S)[nH]c1=O`, the Potency result in experiment [1], in [3], in experiment [5], in [8], in [9] and in experiment [7] was “inactive” each time. In addition, the outcome in [2] and in experiment [6] was inactive.

In the case of `Cc1nc(N)nc(N)c1-c1ccc(Cl)c(Cl)c1`, the Potency entry in [1], in [5] and in experiment [8] was “inactive” throughout. Moreover, the outcome in experiment [2] and in [6] was inactive. The Potency in experiment [3] is 13.3 µM (active).

As for `OCc1c2ccccc2cc2ccccc12`, the Potency entry in [1], in experiment [3], in experiment [5], in [8], in experiment [9] and in experiment [7] was “inactive” each time. For the same molecule, the result in [2] and in experiment [6] was inactive.

`CCN[C@H]1CN(CCCOC)S(=O)(=O)c2sc(S(N)(=O)=O)cc21`: the Potency result in [1], in experiment [3], in experiment [5], in [8] and in experiment [7] was “inactive” throughout. In addition, the result in experiment [2], in experiment [4] and in experiment [6] was inactive.

For the molecule `O=Cc1ccc(F)c(Br)c1`, the Potency entry in experiment [1], in [3], in experiment [5], in [8], in [9] and in experiment [7] was “inactive” throughout. Besides, the outcome in [2] and in experiment [6] was inactive.

Take `NNS(=O)(=O)c1ccc(Oc2ccc(S(=O)(=O)NN)cc2)cc1`: the Potency entry in [1], in experiment [3], in experiment [5], in experiment [8] and in [9] was “inactive” each time. Besides, the outcome in experiment [2] and in [6] was inactive.

As to `CCOc1ccc(NC(N)=O)cc1`, the Potency entry in experiment [1], in [3], in [5], in [8] and in experiment [9] was “inactive” throughout. The outcome in experiment [2] and in experiment [6] was inactive.

`FC(F)(F)c1ccccc1`: the Potency entry in experiment [1], in experiment [3], in experiment [5], in [8], in experiment [9] and in experiment [7] was “inactive” throughout. Also, the result in [2] and in [6] was inactive.

For the molecule `CCCCC(CC)COC(=O)COc1cc(Cl)c(Cl)cc1Cl` (stereo not given), the Potency result in [1], in [3], in experiment [5], in experiment [8], in [9] and in experiment [7] was “inactive” in each case. Besides, the outcome in experiment [2] and in experiment [6] was inactive.

For the molecule `CCc1cc(Cl)c(OC)c(C(=O)NC[C@@H]2CCCN2CC)c1O`, the Potency result in experiment [1], in experiment [3], in experiment [5], in experiment [8], in experiment [9] and in [7] was “inactive” each time. The outcome in [2] and in experiment [6] was inactive.

On to `CCOc1ccc(OCC)c(Cl)c1`, for which the Potency result in [1], in [3], in experiment [5], in experiment [8], in experiment [9] and in experiment [7] was “inactive” each time. For the same molecule, the outcome in experiment [2] and in experiment [6] was inactive.

Regarding `FC(F)(F)C(Cl)(Cl)Cl`, the Potency entry in experiment [1], in experiment [3], in experiment [5], in [8], in experiment [9] and in [7] was “inactive” throughout. Also, the outcome in experiment [2] and in experiment [6] was inactive.

In the case of `CCCCCCOc1ccc(N)cc1`, the Potency entry in experiment [1], in [3], in [8], in [9] and in experiment [7] was “inactive” in each case. The outcome in experiment [2] and in experiment [6] was inactive.

As for `COC(=O)c1ccc2cc(C(=O)OC)ccc2c1`, the figures for the activity change, negative = cytotoxicity in experiment [1] and in experiment [6] were -8.86% [at 19 µM] and -11% [at 19 µM], respectively. Moreover, the viability change, negative = cytotoxic in experiment [2] is 1.72% [at 19 µM]; in experiment [8], 0.624% [at 19 µM]. For the same molecule, the activity change, negative = inhibition in experiment [3] was -28.1% [at 19 µM]; in [5] it was -8.76% [at 19 µM]. Moreover, in experiment [7], the activity change is 6.39% [at 18.9 µM, active compounds read high].

As for `CCCCCCC`, the Potency result in [1], in experiment [3], in [5], in experiment [8], in [9] and in [7] was “inactive” in each case. Besides, the outcome in [2] and in experiment [6] was inactive.

As to `CCC/C=C/CO`, the Potency entry in [1], in [3], in [5], in [8], in [9] and in experiment [7] was “inactive” throughout. In addition, the result in [2] and in [6] was inactive.

As for `CCCCCCCCOC(=O)CCCCCCCCC(=O)OCCCCCCCC`, the Potency result in experiment [1], in [3], in [5], in experiment [8], in experiment [9] and in experiment [7] was “inactive” throughout. For the same molecule, the outcome in [2] and in experiment [6] was inactive.
